# Compounds with a hit are over-represented: about 18% of the library has one in this group of screens.
# KAT2A inh: qHTS Assay for Inhibitors of GCN5L2 | AID 504327, 2011 | Histone acetyltransferase KAT2A (Homo sapiens), Q92830 | Potency, µM (titrated, usually from 58.9 µM), for inactives: top-dose activity change, negative = inhibition, most hits filed as inhibitors | hit rate 0.21% among 390,000 | GCN5L2 HAT assay, ThioGlo1 CoA-SH fluorescence
# Target sequence (Q92830 whole entry, looked up): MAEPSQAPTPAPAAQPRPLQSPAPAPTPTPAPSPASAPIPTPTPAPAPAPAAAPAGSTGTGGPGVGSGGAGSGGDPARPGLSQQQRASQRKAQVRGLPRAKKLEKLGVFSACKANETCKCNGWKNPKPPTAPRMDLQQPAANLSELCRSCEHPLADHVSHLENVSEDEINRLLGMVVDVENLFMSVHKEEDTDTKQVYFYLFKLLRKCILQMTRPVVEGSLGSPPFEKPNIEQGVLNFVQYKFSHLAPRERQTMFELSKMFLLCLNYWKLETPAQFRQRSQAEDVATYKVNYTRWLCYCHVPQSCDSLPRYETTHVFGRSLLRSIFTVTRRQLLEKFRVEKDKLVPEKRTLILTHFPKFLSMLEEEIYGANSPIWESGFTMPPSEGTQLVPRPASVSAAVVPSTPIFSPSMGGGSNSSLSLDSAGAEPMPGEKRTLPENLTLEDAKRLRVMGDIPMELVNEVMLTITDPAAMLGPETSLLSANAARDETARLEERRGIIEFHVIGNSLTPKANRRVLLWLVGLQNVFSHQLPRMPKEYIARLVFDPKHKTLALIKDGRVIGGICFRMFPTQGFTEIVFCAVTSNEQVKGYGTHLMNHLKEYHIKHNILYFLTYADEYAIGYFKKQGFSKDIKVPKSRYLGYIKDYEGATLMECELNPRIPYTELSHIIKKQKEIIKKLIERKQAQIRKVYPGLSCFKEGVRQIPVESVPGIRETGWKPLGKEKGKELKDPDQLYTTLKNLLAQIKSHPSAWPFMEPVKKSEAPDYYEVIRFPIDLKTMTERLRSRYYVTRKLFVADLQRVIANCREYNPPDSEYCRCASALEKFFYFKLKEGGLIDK
#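 GCN5L2 (20 nM) in 50mM HEPES pH 7.5, 0.1mM EDTA, 0.01% Tween-20 preincubated 15 min with compounds at room temperature. Reaction started with H3(1-25) 75uM, acetyl-CoA 70uM, ThioGlo1 50uM; CoA-thiol fluorescence (Ex340/Em540) read at 0 and 20 min.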
# TDP1 cell noCPT: qHTS for Inhibitors of human tyrosyl-DNA phosphodiesterase 1 (TDP1): qHTS in cells in absence of CPT; hit rate 15% among 420,000; DT40 Tdp1-/- hTDP1 cells, no CPT, ATP luminescence, 48 h; AID 686978, 2013; Potency, µM (top dose mostly 46.2 µM), without a hit: top-dose activity change, negative = growth inhibition, actives largely listed as inhibitors; also: nearly all actives have a fitted effect of over 55% in size
#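 Chicken DT40 Tdp1-/- cells complemented with human TDP1, screened without camptothecin (DMSO vehicle only), 400 cells/well. Compounds pin-transferred, cells incubated at 37 °C for at least 48 hr. Growth read as ATP-dependent luminescence (CellTiter-Glo, 30 min at RT).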
# TDP1 cell CPT: qHTS for Inhibitors of human tyrosyl-DNA phosphodiesterase 1 (TDP1): qHTS in cells in presence of CPT. hit rate 12% among 420,000. AID 686979, 2013. chicken DT40 Tdp1-/-;hTDP1 cells + 20 nM CPT, ATP luminescence, 48 h. Potency, µM (titrated, usually from 46.2 µM), for inactives: at the highest dose activity change, negative = growth inhibition, actives largely listed as inhibitors; also: nearly all actives have a fitted effect of over 55% in size
#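 Chicken DT40 Tdp1-/- cells complemented with human TDP1, 400 cells/well, exposed to compounds plus 20 nM camptothecin for at least 48 h at 37 C; viability read as ATP content by CellTiter-Glo luminescence.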
# TDP1 block: qHTS Assay for Inhibitors of Tyrosyl-DNA Phosphodiesterase (TDP1) | recombinant TDP1, AlphaScreen DNA substrate cleavage | Potency, µM (series often up to 130 µM), inactives show at the highest dose activity change, negative = inhibition, most hits filed as inhibitors | hit rate 0.28% among 350,000; also: nearly all actives have a fitted effect of over 40% in size
#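 AlphaScreen read-out: signal falls as enzyme removes the 3' tyrosine-FITC from a 5'-biotinylated DNA oligo (15 nM, 5 min, RT). Enzyme was E. coli-made recombinant Tdp1 at 1 nM, exposed to compound for 15 min beforehand; beads 10 ug/ml, 10 min.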
# VDR inh: Inhibitors of the vitamin D receptor (VDR): qHTS | VDR-SRC2-3 peptide fluorescence polarization, 2 h | Potency, µM, inactives show max response, negative = inhibition, usual class: inhibitors | hit rate 0.93% among 400,000
#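 After 23 nl compound addition and a short centrifugation, plates sat for 2 hours at ambient temperature; polarization of fluorescence then indicated loss of VDR binding to peptide SRC2-3.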
# PLK1 PBD inh: qHTS for Inhibitors of PLK1-PDB (polo-like kinase 1 - polo-box domain): Primary Screen | Potency, µM, for the others: max response, negative = inhibition, actives largely listed as inhibitors | Serine/threonine-protein kinase PLK1 (Homo sapiens), P53350 | hit rate 2.8% among 360,000 | Plk1 PBD binding of FITC phosphopeptide, fluorescence polarization; also: series mostly up to about 57 µM; nearly all actives have a fitted effect of over 65% in size
# * hit, by the source's call; ? = inconclusive; · = no result shown; [ ] = another dose, or the depositor's remark. Calls follow the shape of the dose curve; as a rule, active = well fitted curve in the direction sought with a large enough effect; inconclusive = small, poorly fitted or top-dose-only effect, or another doubt; inactive = no such curve, though single readings can be large; an effect the other way counts as inactive or inconclusive. % is scaled to controls: 0 for no effect and ±100 for the full control effect; potency is read from the fitted curve at half-maximal effect.
SMILES,KAT2A inh,TDP1 cell noCPT,TDP1 cell CPT,TDP1 block,VDR inh,PLK1 PBD inh
COc1ccc(-c2nn3c(C4CCCCC4)nnc3s2)cc1OC,-19%,?,15µM*,4%,?,21µM*
O=C(c1csnn1)N1CCC2(CCCN(Cc3cc(C(F)(F)F)cc(C(F)(F)F)c3)C2)CC1,-8%,-4%,5%,·,-5%,·
COC(=O)c1ccc(/C=C2/SC(=S)N(CCC(=O)N3CCOCC3)C2=O)cc1,-4%,18µM*,16µM*,·,12%,-9%
O=c1c(N=Nc2ccc(O)cc2)c(-c2ccccc2)[nH]n1-c1ccc([N+](=O)[O-])cc1,-10%,16µM*,?,0%,-15%,-16%
CC[C@H](C)Cc1cn([C@@H](CCCCNC(=O)OC(C)(C)C)C(=O)NCCCCCCCCCCC(=O)N2CCN(C(=O)OC(C)(C)C)CC2)nn1,-10%,16µM*,?,0%,-3%,3%
COc1ccc(OC)c(NC(=O)CCNS(=O)(=O)c2ccc3[nH]c(=O)oc3c2)c1,-2%,17%,-1%,2%,1%,-1%
COc1ccc(OC)c2[nH]c(=O)c(CCNC(=O)c3cc4ccccc4o3)cc12,-9%,?,15µM*,2%,-1%,1%
O=C(CN1CCN(C(c2ccccc2)c2ccccc2)CC1)NC(=O)NCc1ccco1,-10%,?,21µM*,5%,-6%,-9%
O=c1[nH]c(C2CCN(S(=O)(=O)c3ccc(C(F)(F)F)cc3)CC2)nc2c1nnn2Cc1ccccc1,-8%,?,?,9%,-13%,1%
COc1cccc(C=Nc2cccnc2)c1O,-5%,·,·,-2%,·,·
Nc1nc(-c2ccccn2)nc(N)c1Cc1ccccc1F,-2%,4.6µM*,5.8µM*,12%,-7%,-11%
COc1ccc(-c2oc3ncn4nc(-c5ccccc5Br)nc4c3c2-c2ccc(OC)cc2)cc1,-7%,?,5%,0%[12.3 µM],8%,·
COc1ccc(C(=O)CSC#N)cc1OC,-9%,2.9µM*,3.3µM*,0%,?,24µM*
CC(CC(=O)NC(C)c1ccc2c(c1)OCCO2)c1ccccc1 (configuration not stated),-3%,-4%,-8%,-5%,-6%,-6%
O=C(Nc1ccccc1)N1CC2(CCN(C(=O)c3ccncc3)CC2)C1,-3%,7%,-5%,·,6%,·
COc1cc(/C=C\C(=O)NCc2ccc3c(c2)cc(C)n3C)cc(OC)c1OC,-4%,26µM*,-20%,3%,-21%,-8%
COc1cccc(CNc2nc3cc(-c4ccc(C)cc4)sc3c(=O)n2C)c1OC,·,18µM*,16µM*,·,·,3%
O=c1c(O)c(-c2ccccc2)oc2cc(O)cc(O)c12,-8%,30µM*,?,2%,3%,-2%
Cn1c(=O)[nH]c(=O)c2c1nc(SCC(=O)Nc1ccccc1)n2Cc1ccccc1,-3%,18µM*,23µM*,2%,-13%,-7%
CCc1ccc2oc(C(=O)NCC(c3ccc(OC)cc3)N3CCCCC3)c(C)c2c1 (configuration not stated),-10%,16µM*,23µM*,8%,-9%,1%
O=C1c2ccccc2C(=O)N1CCCCSc1nc2ccccc2c(=O)n1CCCN1CCOCC1,-3%,?,?,8%,11%,2%
CCCC1OC2CC3C4CCC5=CC(=O)C=CC5(C)C4C(O)CC3(C)C2(C(=O)CO)O1 (configuration not stated),-15%,·,·,9%,-10%,·
COc1cccc(/C=C2\N=C(C3CCCCC3)OC2=O)c1OC,-1%,-12%,-20%,-2%,32µM*,-26%
OCC[C@@H]1C[C@H](O)[C@@H](O)[C@@]2(CCCCO2)O1,·,-2%,-21%,·,-16%,-5%
O=C(NC1CCCC1)c1ccc2c(=O)n(Cc3ccccc3)c(SCc3cccc(F)c3)nc2c1,1%,?,-27%,1%,1%,·

# Compound activity from PubChem.
